For 38 compounds, Potency, activation and outcome results are on record in PubChem BioAssay (Tox21).

Structures are written as SMILES. A number with no mark means an inactive call. Inconclusive results are not listed. Where a call stands in place of a potency, no number is given. Active and inactive are the calls of the source. Unless noted, calls follow the shape of the dose curve; as a rule, active = well fitted inhibition curve with a large enough effect in the repeat runs (not every such curve was filed as active); inconclusive = weak or mixed curves; inactive = flat fitted curve, though single readings scatter.

Tested on in one experiment: not listed separately
In words: qHTS assay to identify small molecule agonists of the TGF-beta/Smad signaling pathway (AID 1346859; active = well fitted activation curve with a large enough effect in the signal ratio in the repeat runs, not every such curve was filed as active; the % refers to the signal ratio; also: potency is read from the fitted curve at half-maximal effect). The conditions noted are these: SBE-bla HEK293T, TGF-beta/Smad beta-lactamase reporter, 5 h; series mostly up to 76.8 µM. In outline:
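HEK 293T cells stably carrying a beta-lactamase reporter driven by the Smad binding element were seeded overnight, exposed to DMSO-dissolved compounds for 5 hr at 37 C, 5% CO2, then loaded with FRET substrate for 2 hr at room temperature.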
Turning to `C[C@@H]1C[C@H]2[C@@H]3CCC4=CC(=O)C=C[C@]4(C)[C@@]3(F)[C@@H](O)C[C@]2(C)[C@@]1(O)C(=O)COP(=O)(O)O`, the Potency result was “inactive”.

As to `O=C(O)CN1C(=O)c2cccc3cccc(c23)C1=O`, the Potency result is “inactive”.

Take `CCOC(=O)c1c(N)sc2c1CCN(Cc1ccccc1)C2`: the Potency was 7.56 µM (active).

On to `CC[C@@H](CO)NCCN[C@@H](CC)CO`, for which the Potency entry was “inactive”.

As to `CCOC(=O)c1ccc(NC(=O)CN2CCCCC2)cc1`, the Potency entry was “inactive”.

On to `CC(=O)OCC(C)C`, for which the Potency entry was “inactive”.

As to `Cc1cn([C@H]2C[C@H](F)[C@@H](CO)O2)c(=O)[nH]c1=O`, the Potency entry was “inactive”.

With `O=S(=O)(O)CO`, the Potency entry is “inactive”.

In the case of `COC(=O)Nc1nc2ccc(C(=O)C3CC3)cc2[nH]1`, the Potency entry is “inactive”.

In the case of `CCCCCCCCCCCSCC(=O)O`, the Potency entry was “inactive”.

On to `CC(C)C(O)C(C)(C)CO` (stereo unspecified), for which the Potency result is “inactive”.

As for `Nc1nc(-c2ccc([N+](=O)[O-])cc2)cs1`, the Potency result is “inactive”.

For the compound `CC(CCc1ccc(O)cc1)NCCc1ccc(O)c(O)c1` (stereo unspecified), the Potency entry is “inactive”.

In the case of `COc1cc(NC(C)CCCN)c2ncccc2c1` (stereo unspecified), the Potency result is “inactive”.

Take `CC(C)OC(=O)c1ccccc1C(=O)OC(C)C`: the Potency result is “inactive”.

In the case of `Cc1ccccc1S(N)(=O)=O`, the Potency entry is “inactive”.

For `COc1cc(S(=O)(=O)Nc2ccccc2)c(OC)cc1N`, the Potency result is “inactive”.

As to `COC1CCC=CO1` (stereo unspecified), the Potency result is “inactive”.

Take `O=C1NC(=O)c2cccc3cccc1c23`: the Potency result is “inactive”.

Regarding `c1ccc2sc(SSc3nc4ccccc4s3)nc2c1`, the activation is 3.56% [at 15.8 µM].

As to `NC(=O)c1ccccc1[N+](=O)[O-]`, the Potency entry is “inactive”.

`COc1cc(NCc2ccc3nc(N)nc(N)c3c2C)cc(OC)c1OC`: the Potency entry was “inactive”.

On to `O=C1OC(=O)c2c(Br)c(Br)c(Br)c(Br)c21`, for which the Potency result was “inactive”.

`CCCCCC`: the Potency entry was “inactive”.

In the case of `CC[C@H]1OC(=O)[C@H](C)[C@@H](O[C@H]2C[C@@](C)(OC)[C@@H](O)[C@H](C)O2)[C@H](C)[C@@H](O[C@@H]2O[C@H](C)C[C@H](N(C)C)[C@H]2O)[C@](C)(O)C[C@@H](C)CN(C)[C@H](C)[C@@H](O)[C@]1(C)O`, the Potency result was “inactive”.

Turning to `Cc1ccc(Nc2c(F)cccc2Cl)c(CC(=O)O)c1`, the Potency entry is “inactive”.

On to `c1ccc(CCCc2ccncc2)cc1`, for which the Potency result was “inactive”.

On to `CC(C)c1ccc(C(=O)N=C(N)N)cc1S(C)(=O)=O`, for which the Potency entry is “inactive”.

In the case of `COC(=O)C1=C(C)NC(C)=C(C(=O)OC(C)(C)CN(C)CCC(c2ccccc2)c2ccccc2)C1c1cccc([N+](=O)[O-])c1` (stereo unspecified), the Potency entry is “inactive”.

Regarding `Cc1ccc2c(c1[N+](=O)[O-])C(=O)c1ccccc1C2=O`, the Potency result was “inactive”.

Regarding `O=c1[nH]c2cc(C(F)(F)F)c(N3CCOCC3)cc2n(CP(=O)(O)O)c1=O`, the Potency result was “inactive”.

Consider `Cc1ccc2c(c1)CCCN2`, for which the Potency entry is “inactive”.

Consider `COc1ccc(N)c([N+](=O)[O-])c1`, for which the Potency result is “inactive”.

Consider `C1CCCCC1`, for which the Potency result was “inactive”.

With `C1=CCC2CC=CC2C1` (stereo unspecified), the Potency entry is “inactive”.

As to `CN1CCCN(C(c2ccccc2)c2ccc(Cl)cc2)CC1` (stereo unspecified), the Potency result is “inactive”.

As to `CC(CN(CCN(CC(C)OCCO)CC(C)OCCO)CC(C)OCCO)OCCO` (stereo unspecified), the Potency result was “inactive”.

For the next experiment, the target named is Thyrotropin-releasing hormone receptor (Homo sapiens) (UniProt P34981). Nature of the experiment: qHTS assay to identify small molecule antagonists of the thyrotropin-releasing hormone receptor (TRHR) signaling pathway (AID 1346877). The conditions noted are these: TRHR-HEK293, TRH-induced calcium fluorescence, antagonist mode; series mostly up to 51.3 µM. In outline: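 Cells (TRHR-HEK293) are plated and kept 18 h at 37 °C/5% CO2. A calcium-sensitive dye is added for 2 h, compound follows for 5 min at room temperature, and TRH is then given at 1 nM final.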
Sequence of Thyrotropin-releasing hormone receptor (Homo sapiens) (P34981 whole entry, looked up): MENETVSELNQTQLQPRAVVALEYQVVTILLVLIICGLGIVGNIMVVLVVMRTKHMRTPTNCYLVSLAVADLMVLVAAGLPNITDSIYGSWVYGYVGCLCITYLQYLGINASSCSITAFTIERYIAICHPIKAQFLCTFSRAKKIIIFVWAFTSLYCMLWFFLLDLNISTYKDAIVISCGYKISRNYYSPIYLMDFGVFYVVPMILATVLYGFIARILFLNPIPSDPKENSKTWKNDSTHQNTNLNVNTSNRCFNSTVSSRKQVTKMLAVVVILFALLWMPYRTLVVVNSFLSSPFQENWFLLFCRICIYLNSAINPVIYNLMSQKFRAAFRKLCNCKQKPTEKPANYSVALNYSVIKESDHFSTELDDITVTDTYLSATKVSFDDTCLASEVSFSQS
For `CCN(CC)C(=O)/C(C#N)=C/c1cc(O)c(O)c([N+](=O)[O-])c1`, the outcome was inactive.

Consider `C[C@@H]1C[C@H]2[C@@H]3CCC4=CC(=O)C=C[C@]4(C)[C@@]3(F)[C@@H](O)C[C@]2(C)[C@@]1(O)C(=O)COP(=O)(O)O`, for which the outcome was inactive.

In the case of `O=C(O)CN1C(=O)c2cccc3cccc(c23)C1=O`, the outcome was inactive.

For `CCOC(=O)c1c(N)sc2c1CCN(Cc1ccccc1)C2`, the result was inactive.

Consider `CC(=O)OCC(C)C`, for which the outcome was inactive.

With `O=S(=O)(O)CO`, the outcome was inactive.

Regarding `CCCCCCCCCCCSCC(=O)O`, the result was inactive.

On to `CC(C)C(O)C(C)(C)CO` (stereo unspecified), for which the outcome was inactive.

For the compound `Nc1nc(-c2ccc([N+](=O)[O-])cc2)cs1`, the result was inactive.

Consider `CC(CCc1ccc(O)cc1)NCCc1ccc(O)c(O)c1` (stereo unspecified), for which the result was inactive.

Turning to `COc1cc(NC(C)CCCN)c2ncccc2c1` (stereo unspecified), the result was inactive.

`CC(C)OC(=O)c1ccccc1C(=O)OC(C)C`: the outcome was inactive.

Take `Cc1ccccc1S(N)(=O)=O`: the outcome was inactive.

Turning to `COc1cc(S(=O)(=O)Nc2ccccc2)c(OC)cc1N`, the result was inactive.

Consider `O=C1NC(=O)c2cccc3cccc1c23`, for which the result was inactive.

For the compound `NC(=O)c1ccccc1[N+](=O)[O-]`, the outcome was inactive.

As to `COc1cc(NCc2ccc3nc(N)nc(N)c3c2C)cc(OC)c1OC`, the outcome was inactive.

For the compound `O=C1OC(=O)c2c(Br)c(Br)c(Br)c(Br)c21`, the outcome was inactive.

Take `CCCCCC`: the result was inactive.

Take `CC[C@H]1OC(=O)[C@H](C)[C@@H](O[C@H]2C[C@@](C)(OC)[C@@H](O)[C@H](C)O2)[C@H](C)[C@@H](O[C@@H]2O[C@H](C)C[C@H](N(C)C)[C@H]2O)[C@](C)(O)C[C@@H](C)CN(C)[C@H](C)[C@@H](O)[C@]1(C)O`: the outcome was inactive.

For `Cc1ccc(Nc2c(F)cccc2Cl)c(CC(=O)O)c1`, the outcome was inactive.

On to `c1ccc(CCCc2ccncc2)cc1`, for which the outcome was inactive.

Regarding `COC(=O)C1=C(C)NC(C)=C(C(=O)OC(C)(C)CN(C)CCC(c2ccccc2)c2ccccc2)C1c1cccc([N+](=O)[O-])c1` (stereo unspecified), the result was inactive.

With `O=c1[nH]c2cc(C(F)(F)F)c(N3CCOCC3)cc2n(CP(=O)(O)O)c1=O`, the outcome was inactive.

For `Cc1ccc2c(c1)CCCN2`, the result was inactive.

Consider `COc1ccc(N)c([N+](=O)[O-])c1`, for which the result was inactive.

In the case of `C1CCCCC1`, the outcome was inactive.

Take `C1=CCC2CC=CC2C1` (stereo unspecified): the result was inactive.

For `CC(CN(CCN(CC(C)OCCO)CC(C)OCCO)CC(C)OCCO)OCCO` (stereo unspecified), the result was inactive.
